In the library only some 1.2% were active in any assay of this set; here they are far more common.
RGS7-Gao reg = modulates binding of RGS7 to human Galphao; 0.35% of 220,000 active; binding response (% of control), % at 10 µM; Multiplexed bead flow cytometry; actives lie on both sides; P09471; in the data active means binding response below about 49% or above about 150%; inconclusive means no clear call, values can overlap the other calls; inactive means in between;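 further: fluorescent Galphao held in activated GDP-AlF4 state binding bead-coupled RGS7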
RGS4-Gao reg = modulates binding of RGS4 to human Galphao; P09471; Multiplexed bead flow cytometry; actives lie on both sides; binding response (% of control), % at 10 µM; 0.33% of 220,000 active; AID 1415; in the data active means binding response below about 49% or above about 150%; inactive means in between;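 further: fluorescent Galphao activated with aluminum fluoride binding bead-coupled RGS4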
RGS16-Gao HTS = modulates binding between human RGS16 and Galphao. 0.38% of 220,000 active. AID 1441. bead-based flow cytometry RGS16-Galphao binding, fluorescence; actives lie on both sides. binding response (% of control), % at 10 µM. O15492+P09471;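 further: Galphao activated by GDP with aluminum fluoride before binding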
Target sequence (O15492 whole entry, looked up): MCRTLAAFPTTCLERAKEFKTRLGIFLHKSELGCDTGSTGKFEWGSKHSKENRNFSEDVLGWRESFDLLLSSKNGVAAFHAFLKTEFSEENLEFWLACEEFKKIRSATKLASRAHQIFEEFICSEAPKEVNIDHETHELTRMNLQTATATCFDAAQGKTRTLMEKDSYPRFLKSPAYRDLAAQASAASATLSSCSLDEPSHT
Target sequence (P09471 whole entry, looked up): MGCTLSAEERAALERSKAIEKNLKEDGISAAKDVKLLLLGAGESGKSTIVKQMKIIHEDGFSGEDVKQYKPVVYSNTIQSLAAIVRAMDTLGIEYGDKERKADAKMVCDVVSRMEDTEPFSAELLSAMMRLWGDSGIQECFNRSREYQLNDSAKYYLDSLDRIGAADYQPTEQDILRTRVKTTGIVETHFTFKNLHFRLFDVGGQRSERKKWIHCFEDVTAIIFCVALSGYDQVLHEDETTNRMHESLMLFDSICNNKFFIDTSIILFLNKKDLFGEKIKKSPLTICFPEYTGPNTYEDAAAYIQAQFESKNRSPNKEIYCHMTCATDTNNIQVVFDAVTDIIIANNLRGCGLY
Avidin fluor = avidin bead compound fluorescence profile; Avidin beads, compound fluorescence 488/530 nm, flow cytometry; active compounds read high; fluorescence (KMESF) at 10 µM; 0.38% of 220,000 active; in the data active means fluorescence above about 47
GSH fluor = GSH bead compound fluorescence profile; AID 1776; GSH beads flow cytometry, compound fluorescence 488/530 nm; active compounds read high; 0.25% of 190,000 active; fluorescence (KMESF) at 10 µM; in the data active means fluorescence above about 89;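 further: glutathione beads carrying GST-tagged Bcl family fusion proteins plus one bare bead set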
RGS8-Gao = regulators of human RGS8-Galphao interaction; 0.34% of 220,000 active; P09471; response (percent of control binding), % at 10 µM; multiplexed bead flow cytometry, RGS8-Galphao binding; actives lie on both sides; in the data active means response below about 60% or above about 140%; inactive means in between;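 further: Galphao activated as the GDP aluminium fluoride complex binding bead-coupled RGS8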
RGS4-Gao HTS = RGS4-Galphao interaction regulator (human); shares compounds with RGS16-Gao HTS; RGS4–Galpha-o binding response, % at 10 µM; 99% of 1,600 active; multiplexed bead flow cytometry, RGS–Galpha-o binding;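 further: fluorescently labeled Galpha-o bound to GDP with aluminium fluoride binding biotinylated RGS beads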
Avidin counter = biotin-avidin bead binding disruption counter-screen; AID 1783; inhibition, % at 10 µM; shares compounds with RGS16-Gao HTS; streptavidin beads, fluorescein-biotin binding, flow cytometry; 1,700 tested, under 10 active;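 active means inhibition above 50%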;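 further: median green fluorescence of gated singlet beads compared with DMSO control wells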
RGS8-Gao confirm = confirmation of regulators of human RGS8-Galphao interaction; shares compounds with RGS16-Gao HTS; bead-based flow cytometry RGS8-Galphao binding, fluorescence; actives lie on both sides; binding response (% of control), % at 10 µM; 3% of 1,700 active; AID 1836; in the data active means binding response below about 72% or above about 130%; inactive means in between;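 further: Galphao activated as GDP AlF4 complex before binding bead RGS8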
RGS7-Gao confirm = RGS7-Galphao interaction regulation, single point confirmation | response (percent of control binding), % at 10 µM | shares compounds with RGS16-Gao HTS | AID 1837 | 7.8% of 1,700 active | bead-based flow cytometry RGS7-Galphao binding; actives lie on both sides; in the data active means response below about 75% or above about 130%; inactive means in between;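 further: fluorescent Galphao activated with GDP and aluminum fluoride binding bead-coupled RGS7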
RGS16-Gao single = RGS16-Galphao interaction regulation, single point confirmation; shares compounds with RGS16-Gao HTS; bead-based flow cytometry, RGS16-Galphao binding; actives lie on both sides; response (% of control binding), % at 10 µM; 4% of 1,700 active; in the data active means response below about 74% or above about 130%; inactive means in between;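 further: Galphao activated as the GDP aluminium fluoride complex binding bead-coupled RGS16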
RGS4-Gao confirm = confirmation of regulators of human RGS4-Galphao interaction; shares compounds with RGS16-Gao HTS; RGS4-Galphao binding, multiplexed bead flow cytometry; actives lie on both sides; binding response (% of control), % at 10 µM; 4% of 1,700 active; in the data active means binding response below about 74% or above about 130%; inactive means in between
RGS19-Gao conf = RGS19-Galphao interaction regulation, single point confirmation; 5% of 1,700 active; bead-based flow cytometry RGS19-Galphao binding; actives lie on both sides; shares compounds with RGS16-Gao HTS; response (percent of control binding), % at 10 µM; in the data active means response below about 50% or above about 160%; inactive means in between
A number is an active result; [ ] = another dose, or the depositor's remark. Unless noted, how the calls were made is not given here.

For Cc1onc(-c2ccccc2)c1CNS(=O)(=O)c1cccc(Cl)c1 the results were RGS7-Gao reg inconclusive, RGS4-Gao reg 153[activator], RGS16-Gao HTS inactive, Avidin fluor inactive, RGS8-Gao inactive, Avidin counter inactive, RGS8-Gao confirm inactive, RGS7-Gao confirm inactive, RGS16-Gao single inactive, RGS4-Gao confirm inactive and RGS19-Gao conf inactive.
For CCC(C)Sc1nc(O)cc(=O)[nH]1 (stereo not drawn) the results were RGS7-Gao reg 248.1[activator], RGS4-Gao reg inactive, RGS16-Gao HTS inactive, Avidin fluor 239, GSH fluor inactive, RGS8-Gao inactive, RGS4-Gao HTS 110.5, Avidin counter inactive, RGS8-Gao confirm inactive, RGS7-Gao confirm inactive, RGS16-Gao single inactive, RGS4-Gao confirm inactive and RGS19-Gao conf inactive.
For CCn1c(=O)n(CC(=O)N2CC(C)CC(C)C2)c(=O)c2ccccc21 (stereo not drawn) the results were RGS7-Gao reg inactive, RGS4-Gao reg inactive, RGS16-Gao HTS inactive, Avidin fluor inactive, GSH fluor inactive and RGS8-Gao inactive.
O=C(NCCOc1nc(N2CCOCC2)nc(N2CCOCC2)n1)Nc1ccccc1 was read as RGS7-Gao reg inactive, RGS4-Gao reg inactive, RGS16-Gao HTS inactive, Avidin fluor inactive, GSH fluor inactive and RGS8-Gao inactive.
`O=C(C1CCN(S(=O)(=O)c2cnc[nH]2)CC1)N1CCN(c2ncccn2)CC1` gave RGS7-Gao reg inactive, RGS4-Gao reg inactive, RGS16-Gao HTS inactive, Avidin fluor inactive, GSH fluor inactive and RGS8-Gao inactive.
`CC(=O)Nc1ccc(NC(=O)CSc2nnc(-c3ccco3)o2)cc1` gave RGS7-Gao reg inactive, RGS4-Gao reg inactive, RGS16-Gao HTS inactive, Avidin fluor inactive, GSH fluor inactive and RGS8-Gao inactive.
For C/C(CC(=O)Nc1ccccn1)=N\NC(=O)c1ccc2ccccc2c1 the results were RGS7-Gao reg inactive, RGS4-Gao reg inactive, RGS16-Gao HTS 211[activator], Avidin fluor inactive, GSH fluor inactive, RGS8-Gao inactive, RGS4-Gao HTS 107, Avidin counter inactive, RGS8-Gao confirm inactive, RGS7-Gao confirm inactive, RGS16-Gao single inactive, RGS4-Gao confirm inactive and RGS19-Gao conf inactive.
`CC(C)Oc1ccc(Cc2cnc(N)nc2N)cc1` gave RGS7-Gao reg inactive, RGS4-Gao reg inactive, RGS16-Gao HTS inactive, Avidin fluor inactive, GSH fluor inactive, RGS8-Gao 163[activator], RGS4-Gao HTS 137, Avidin counter inactive, RGS8-Gao confirm inactive, RGS7-Gao confirm inactive, RGS16-Gao single inactive, RGS4-Gao confirm inactive and RGS19-Gao conf inactive.
For CC1(C)CC(=O)C=C(NNC(=O)c2ccc(N)cc2)C1 the results were RGS7-Gao reg inactive, RGS4-Gao reg inactive, RGS16-Gao HTS inactive, Avidin fluor inactive, GSH fluor inactive and RGS8-Gao inactive.
O=C(CSc1nnc(-c2ccccc2)o1)Nc1ccccc1F was read as RGS7-Gao reg 173[activator], RGS4-Gao reg inactive, RGS16-Gao HTS inactive, Avidin fluor 91, GSH fluor inactive, RGS8-Gao inactive, RGS4-Gao HTS 111, Avidin counter inactive, RGS8-Gao confirm inactive, RGS7-Gao confirm inactive, RGS16-Gao single inactive, RGS4-Gao confirm inactive and RGS19-Gao conf inactive.
